KDM4E inh: inhibitors of human JMJD2E histone demethylase; B2RXH2; JMJD2E catalytic domain, FDH-coupled NADH fluorescence (FDH is formaldehyde dehydrogenase); actives 1.6% (n = 230,000); Potency, µM (highest dose often 57.1 µM), inactives show top-dose activity change, negative = inhibition, most hits filed as inhibitors; AID 2147;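 further: potency means the concentration at half of the fitted maximal effect; 0% = wells with enzyme and -100% = buffer wells without enzyme; nearly all actives have a fitted effect of over 50% in size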
Target sequence (B2RXH2 1-337 limits assumed): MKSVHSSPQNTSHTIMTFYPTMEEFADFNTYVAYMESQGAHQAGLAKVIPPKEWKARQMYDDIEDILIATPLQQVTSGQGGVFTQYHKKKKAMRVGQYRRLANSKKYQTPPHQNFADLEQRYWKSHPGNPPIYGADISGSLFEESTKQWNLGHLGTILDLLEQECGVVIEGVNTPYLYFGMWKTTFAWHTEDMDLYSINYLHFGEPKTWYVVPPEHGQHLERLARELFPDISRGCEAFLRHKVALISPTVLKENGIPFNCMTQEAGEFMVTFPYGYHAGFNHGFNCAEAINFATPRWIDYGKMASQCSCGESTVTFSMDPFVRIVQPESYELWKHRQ
Sfp inh: Sfp phosphopantetheinyl transferase inhibition. Q9F4F7. Biochemical Sfp PPTase activity, qHTS. Potency, µM, without a hit: largest response in the series, negative = inhibition, most hits filed as inhibitors. actives 3.5% (n = 310,000); active means well fitted curve in the direction sought with a large enough effect; inconclusive means small, poorly fitted or top-dose-only effect, or another doubt; inactive means no such curve, though single readings can be large; an effect the other way counts as inactive or inconclusive;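 further: the enzyme is Sfp with the accession as filed and its product quenches rhodamine fluorescence; potency means the concentration at half of the fitted maximal effect; 0% = enzyme reaction without inhibitor and -100% = no enzyme wells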
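Sfp 15 nM + cpd, 15 min RT; start w/ rhodamine-CoA 5 uM, BHQ-2-YbbR 12.5 uM (final); 50 mM Hepes pH 7.6, 10 mM MgCl2, 0.01% NP-40, 0.01% BSA; read 525/598 nm at 0 and 30 min.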
Coupling enz: inhibits coupling enzyme system, counter-screen for aldolase hits | coupling enzyme system counterscreen, AmpLite Red fluorescence | activity change, negative = inhibition, % at 58.2 µM, hits read low | actives 0.67% (n = 290,000) | AID 2472; in the data active means activity change below about -30%
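Coupling enzymes only (glyceraldehyde-3-phosphate) + compound, at 57.5 uM final, 10 min RT; add substrate/coupling/AmpLite Red mix, 20 min RT; fluorescence ex 525/em 598 nm. Actives flag coupling-system interference.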
GoLoco inh red: RGS12 GoLoco-Gai1 interaction inhibition | P63096 | Potency, µM (doses to about 61.6 µM), inactives show at the top dose activity, negative = inhibition, usual class: inhibitors | actives 0.44% (n = 230,000) | Gai1:RGS12 GoLoco peptide FP, rhodamine, 10 min; active means well fitted inhibition curve with a large enough effect, not every such curve was filed as active; inactive means no such curve, though single readings can be large or run the other way; further: potency means the concentration at half of the fitted maximal effect; nearly all actives have a fitted effect of over 30% in size
NPSR antagonist: antagonists of human neuropeptide S receptor cAMP signaling; Potency, µM (highest dose often 38.3 µM), for inactives: at the top dose activity change, negative = inhibition, actives largely listed as inhibitors; CHO-NPSR cells, cAMP TR-FRET, antagonist mode; Q6W5P4; actives 1% (n = 220,000); active means well fitted curve in the direction sought with a large enough effect; inconclusive means small, poorly fitted or top-dose-only effect, or another doubt; inactive means no such curve, though single readings can be large; an effect the other way counts as inactive or inconclusive; further: potency means the concentration at half of the fitted maximal effect; nearly all actives have a fitted effect of over 50% in size
Target sequence (Q6W5P4 whole entry, looked up): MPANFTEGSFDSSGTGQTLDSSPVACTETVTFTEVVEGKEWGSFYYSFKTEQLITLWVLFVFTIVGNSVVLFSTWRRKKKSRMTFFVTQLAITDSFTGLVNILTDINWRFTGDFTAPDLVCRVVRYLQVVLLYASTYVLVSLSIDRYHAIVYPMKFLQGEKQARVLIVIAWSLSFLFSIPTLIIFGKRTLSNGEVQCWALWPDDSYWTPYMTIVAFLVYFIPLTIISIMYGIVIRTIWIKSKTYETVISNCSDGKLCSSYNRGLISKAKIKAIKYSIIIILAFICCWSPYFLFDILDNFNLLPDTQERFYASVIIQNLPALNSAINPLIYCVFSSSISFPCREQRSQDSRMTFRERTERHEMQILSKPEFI
ALDH1A1 block: blocks purified human ALDH1A1 activity; P00352; Purified ALDH1A1, NADH fluorescence, propionaldehyde substrate; Potency, µM (highest dose often 75.3 µM), inactives show at the highest dose activity, negative = inhibition, most hits filed as inhibitors; actives 7.3% (n = 220,000); AID 1030;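 further: potency means the concentration at half of the fitted maximal effect; plate controls were no enzyme wells and a reference inhibitor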
An asterisk follows results filed as active; ? = inconclusive; . = no result shown; ! = not active in a repeat; [ ] = dose if it differs, or a comment. Rows were chosen to be rich in hits. Some 8.5% of all compounds tested hit in one or more screens of this group. Unless noted, the call rests on the fitted dose curve; in most records, active means well fitted inhibition curve with a large enough effect (not every such curve was filed as active); inconclusive means small, poorly fitted or top-dose-only effect, or another doubt; inactive means no such curve, though single readings can be large or run the other way. Unless noted, on the % scale 0 is the no-effect control and ±100 the full control effect.

SMILES	KDM4E inh	Sfp inh	Coupling enz	GoLoco inh red	NPSR antagonist	ALDH1A1 block
O=c1c(O)c(-c2ccc(O)c(O)c2)oc2cc(O)cc(O)c12	14µM*	56µM*!	-1	-1%	?	13µM*!
O=C(c1ccc(N2CCCCCC2)c([N+](=O)[O-])c1)N1CCC2(CC1)OCCO2	-2%	7%	1	0%	-7%	11µM*
CN1C(=O)C(=Cc2ccccc2Oc2ccc(Cl)c(F)c2)C(=O)N(C)C1=O	-1%	56µM*	11	-27%	-23%[46.1 µM]	?
CN1CCN(c2ccc(N)cc2)CC1	?	9%	-10	0%	-26%[46.1 µM]	32µM*
Cc1ccc(N2C(=O)NC(=O)/C(=C\c3cccn3C(C)(C)C)C2=O)cc1	-5%	15%	0	0%	-23%	0.56µM*
O=C(Nc1ccc(OC(F)(F)F)cc1)Oc1ccccc1N1CCCCC1	?	6%	-1	3%	13%	.
Clc1ccccc1-c1cncnc1NCCc1cnc[nH]1	.	1%	1	-4%	.	6%
CC(C)(C)c1ccc(O)c(C[N+](C)(C)C)c1	.	.	.	-39%[14.2 µM]	.	15%[13.5 µM]
c1ccc2c(c1)[nH]c1cnccc12	?	-14%	-3	5%	10%	?
Clc1ccc2ccccc2c1	.	.	.	-7%	.	-5%
Oc1cc(Cl)cc(Cl)c1	.	.	.	-1%	.	14%
C=CCn1c(O)c(C(C)=Nc2ccc(C(=O)OCC)cc2)c(=O)[nH]c1=O	-11%	-29%	2	-15%	4%[46.1 µM]	32µM*
CCN(CC)c1ccc(/C=C2/C(=O)NC(=O)N(CC3CCCO3)C2=O)cc1 (stereo unspecified)	-7%	-6%	3	210%	-26%[46.1 µM]	0.63µM*
Cc1cc(C=C2C(=O)NC(=O)NC2=O)c(C)n1-c1ccc2c(c1)OCO2	-14%	-7%	-2	26%	10%[46.1 µM]	?
CC(=NCCN1CCOCC1)c1c(O)n(C2CCCCC2)c(=O)[nH]c1=O	-8%	3%	-1	-5%	-32%[46.1 µM]	14µM*
Cc1cccc(C)c1N	.	.	.	5%	.	-5%
CCCCCc1nc2ccccc2c(=O)n1-c1ccccc1[N+](=O)[O-]	1%	?	0	0%	-27%	?
CN1CCC[C@@H]1c1cccnc1	.	22%	.	5%	.	?
Nc1cccc(Cl)c1	.	.	.	-26%	.	?
O=c1c2ccccc2nc(CSc2ncnc3nc[nH]c23)n1-c1ccccc1	-3%	50µM*	3	-14%	28%[46.1 µM]	?
Nc1nc2c(ncn2[C@@H]2O[C@H](CO)[C@@H](O)[C@@H]2O)c(=[SH+])[nH]1.O=[N+]([O-])c1ccc(O)[c]([Hg])c1	.	.	.	0.11µM*	.	0.05µM*
COc1cc(/C=C2\C(=O)NC(=O)N(CCc3ccc(F)cc3)C2=O)ccc1O	-27%	?	4	24%	-10%	13µM*
CC(C)[C@H](CO)Nc1nc(Nc2cccc(Cl)c2)c2ncn(C(C)C)c2n1	?	14%	0	0%	.	?
CC[C@@]1(O)C(=O)OCc2c1cc1n(c2=O)Cc2cc3cc(O)ccc3nc2-1	14%	-6%	-1	-5%	.	-9%
c1ccc(OP(Oc2ccccc2)Oc2ccccc2)cc1	.	.	.	-8%	.	-16%
SMILES	KDM4E inh	Sfp inh	Coupling enz	GoLoco inh red	NPSR antagonist	ALDH1A1 block
C[C@H]1[C@@H](O)[C@@H](C)/C=C\C=CCC\C=C/C=C\C=C/C=C[C@@H](O[C@H]2O[C@@H](C)[C@@H](O)[C@@H](N)[C@@H]2O)C[C@@H]2O[C@@](O)(C[C@@H](O)[C@H]2C(=O)O)C[C@@H](O)[C@@H](O)CC[C@@H](O)C[C@@H](O)C[C@@H](O)CC(=O)O[C@H]1C	-22%[25.5 µM]	18%	1	20%[21.6 µM]	.	8%[20.9 µM]
CC1CCCN(C(=O)c2ccc(N3CC4CC(C3)c3cccc(=O)n3C4)c([N+](=O)[O-])c2)C1 (stereo unspecified)	3%	-2%	1	52%	12%	7.9µM*
C[N+]1(C)C2CCC1CC(OC(=O)c1ccccc1)C2 (stereo unspecified)	-11%	-18%	1	4µM*	3%	.
NCCNCCNCCNCCN	.	28%	.	0%	.	32µM*
C=C1[C@@H]2C[C@]3(C(CC2=O)[C@]24C5C[C@H]3[C@H]2N(CC)C[C@]5(C)CC[C@@H]4O)[C@@H]1O (stereo partly specified)	.	20%	0	.	.	.
C=CCn1c(O)c(C(CC)=Nc2ccc(N(C)C)cc2)c(=O)[nH]c1=O	?	50µM*	-20	-6%	11%[7.67 µM]	.
COc1ccc2c(CN3CC=C(c4ccccc4)CC3)cc(=O)oc2c1	?	7%	1	-1%	-55%	?
S=P(C1CCCCC1)(C1CCCCC1)[C@H](c1cccnc1)N1CCCC1	.	.	.	6%[14.2 µM]	.	-16%[13.5 µM]
Cn1c2c(c3ccccc31)CCNCC2	?	3%	2	6%	.	-9%
CCOC(=O)CBr	.	.	.	0%	.	?
C[N+]1(C)C2CCC1CC(OC(=O)C(CO)c1ccccc1)C2 (stereo unspecified)	10µM*!	13%	1	19%	-12%[46.1 µM]	8%
CON(C)C(=O)Nc1ccc(Br)c(Cl)c1	.	-8%	-1	.	.	.
C=CCn1c(O)c(C(CC)=NCCc2ccccc2)c(=O)[nH]c1=O	6%	4%	0	6%	-8%[46.1 µM]	-1%
C=CC(=C)C	.	.	.	2%	.	17%
Clc1ccc2c(c1)C(c1ccccc1Cl)=NCc1nnc(N3CCN(CCOc4ccccc4)CC3)n1-2	-2%	-23%	0	3%	?	10µM*
C=CCn1c(C)c(C=C2C(=O)NC(=O)NC2=O)c2ccccc21	.	-8%	-1	.	.	.
N/C(=N\N=C/c1ccc(-c2ccc(O)c(C(=O)O)c2)o1)N[N+](=O)[O-]	?	50µM*	-4	-1%	-16%[46.1 µM]	?
C=CCn1c(O)c(C(C)=Nc2cccc(C(=O)O)c2)c(=O)[nH]c1=O	?	-2%	0	-1%	19%	.
N[C@H](Cc1ccccc1)c1nn[nH]n1	.	.	.	-3%[14.2 µM]	.	-9%[13.5 µM]
COC(=O)c1ccc(N2C(=O)CC(N3CCC(O)(c4ccc(Br)cc4)CC3)C2=O)cc1 (stereo unspecified)	2%	7%	3	4%	-1%[46.1 µM]	3.2µM*
O=C1NC(=O)C(=CN2CCc3ccccc32)C(=O)N1	-3%	-29%	-20	71%	-3%	11µM*
CC(C)C[C@H](NC(=O)[C@H](Cc1ccccc1)NC(=O)CNC(=O)[C@@H](COC(C)(C)C)NC(=O)[C@@H](N)Cc1ccc(O)cc1)C(=O)N[C@H](C(=O)O)[C@@H](C)OC(C)(C)C	.	15%	-3	.	.	.
COC(=O)C12CC3=C[C@H](CC3=O)Cc3ccccc3[C@@H]1CNC2=O (stereo partly specified)	-11%	-13%	0	2%	.	7%
CCN1CCN(C(=O)COc2ccc(S(=O)(=O)N3CCOCC3)cc2Cl)CC1	.	12%	-2	.	.	.

Assay outcomes deposited in PubChem BioAssay by National Center for Advancing Translational Sciences (NCATS).
